This passage reports inhibition results from PubChem BioAssay AID588726 (The Scripps Research Institute Molecular Screening Center, 2011).

In all, about 360,000 compounds went through this assay and about 8,200 (2.3%) were called active. The full list was thinned out, with actives kept by preference. Unmarked numbers belong to inactive results. No stated cut-off is given here; in the data, active means inhibition above about 27%; inactive means the rest.

Fructose-bisphosphate aldolase (Mycobacterium tuberculosis (strain ATCC 25618 / H37Rv)), sequence (P9WQA3 whole entry, looked up): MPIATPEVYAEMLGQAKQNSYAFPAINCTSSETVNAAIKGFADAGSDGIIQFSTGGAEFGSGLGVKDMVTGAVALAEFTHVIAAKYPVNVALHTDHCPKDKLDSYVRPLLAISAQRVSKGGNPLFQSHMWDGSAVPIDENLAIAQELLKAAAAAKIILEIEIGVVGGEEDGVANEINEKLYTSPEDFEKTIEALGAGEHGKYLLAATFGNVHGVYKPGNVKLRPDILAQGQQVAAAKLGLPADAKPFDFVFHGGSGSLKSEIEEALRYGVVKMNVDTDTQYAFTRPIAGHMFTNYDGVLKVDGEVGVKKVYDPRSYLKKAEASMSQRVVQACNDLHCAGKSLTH

The assay has as its target Fructose-bisphosphate aldolase (Mycobacterium tuberculosis (strain ATCC 25618 / H37Rv)) (UniProt P9WQA3). As to the kind of experiment: M. tuberculosis aldolase activity blockers – biochemical, fluorescence, strain H37Rv, primary screen (AID 588726).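 Further: 0% = vehicle and 100% = reference inhibitor.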 The settings on record: purified M. tuberculosis FBA, fluorescence read-out, at 1 µM, stronger effect = higher value.
Turning to `C[C@]1(C(=O)NCCc2c[nH]c3ccccc23)C=C[C@@H](Cc2ccccc2)N1C(=O)c1ccccc1`, the inhibition was -0.23%. Then `COc1ccc(S(=O)(=O)N2CCOC2CNC(=O)C(=O)NCc2ccc(F)cc2)cc1` (centres undefined), with -0.16%; and `CN1C(=O)c2ccc(C(=O)Nc3ccc(Br)cn3)cc2C1=O`, with -2.34%; and `C[n+]1ccc(C(=O)NCc2ccccc2)cc1`, with 3.53%. For the compound `CCN(C(=O)C1CCCN(c2nc(-c3ccc(OC)cc3)no2)C1)c1ccc(OC)cc1` (centres undefined), the inhibition was -2.44%. Then `COc1ccc(CCNC(=O)Cn2c(=O)n(CC3CCCO3)c(=O)c3ccccc32)cc1OC` (centres undefined), with 4.02%. Then `COc1cc2nc(N3CCN(C(=O)[C@@H]4CCCO4)CC3)nc(N)c2cc1OC`, with 95.4% (active); and `COc1cc(CN2CCCN(C)CC2)c([N+](=O)[O-])cc1OC`, with 2.5%.

In the case of `CCOC(=O)C1CCN(C(=O)COc2cccc3ccccc23)CC1`, the inhibition was -4.37%. The figure for `Cc1c(CCC(=O)O)c(=O)oc2c(C)c(OCc3ccccc3Cl)ccc12` is 5.47%; for `COc1ccc2c(c1)C(=C(C#N)C#N)C(=O)N2CCc1ccccc1` it is 0.52%; for `CN(Cc1ccccc1)C(=O)C1CCCN(c2ncnc3c2nc2n3CCCCC2)C1` (centres undefined) it is 0.44%. Consider `CCCCn1c(N)c(N(Cc2ccccc2OC)C(=O)COc2cc(C)ccc2Cl)c(=O)[nH]c1=O`, for which the inhibition is 1.47%. Then `O=C(COc1ccc([N+](=O)[O-])cc1Cl)Nc1ccc2[nH]c(=O)[nH]c2c1`, with -1.08%; and `Cc1ccc2nc(/C(C#N)=C\c3ccc(OC(=O)c4cccs4)cc3)[nH]c2c1`, with 36.1% (active). The figure for `CC(C)c1ccc(Nc2nnc(SCC(=O)c3nnc(-c4ccccc4)o3)s2)cc1` is -2.05%; for `CN(C)c1cc(-c2ccc(F)cc2)oc(=O)c1Cl` it is -2.58%; for `Cc1cc(C(F)(F)F)c(C#N)c(SCC(=O)NC2CC2)n1` it is 1.94%. The figure for `CN(CCc1ccccn1)C(=O)CCC1CCCN(Cc2ccccc2OC(F)F)C1` (centres undefined) is 5.01%; for `Cc1cc(C)cc(OCC(=O)OCC(=O)NC2CCCC2)c1` it is -0.07%; for `N/C(=N\S(=O)(=O)c1ccc(Cl)cc1)N1CCOCC1` it is -1.72%.

On to `CN(CC(=O)Nc1ccccc1C(F)(F)F)C(=O)Cc1ccccc1F`, for which the inhibition is -1.8%. The figure for `COc1cc(C(=O)NC2CCN(C)CC2)ccc1Nc1ncc2c(n1)N(C1CCC(O)CC1)CCC(=O)N2C` (centres undefined) is 1.68%; for `O=S(=O)(c1ccccc1)N1CN(Cc2ccc(F)cc2)c2nc3ccccc3nc21` it is 1.18%. Then `O=C(c1cc(-c2ccco2)nc2ccccc12)N(Cc1nnc(-c2ccc(Cl)cc2)o1)C1CC1`, with 46.8% (active). The figure for `CC(C)C(OC(=O)c1cccs1)C(=O)NC1CCCCC1` (centres undefined) is 3.33%.

Take `Cc1ccccc1NC(=O)NC1(C(=O)N2CCCC2)CCCCC1`: the inhibition was -0.74%. The figure for `CN(C(=O)c1cc2c(=O)n3ccccc3nc2s1)C1CCCCC1` is 94.8% (active). Then `C=CCN1CN(S(=O)(=O)c2ccc(OC)cc2)c2nc3ccccc3nc21`, with 6.64%; and `COCCNC(=O)c1onc(CSc2cccc(C)c2)c1C(=O)O`, with 1.01%; and `Cc1ccc(C)c(S(=O)(=O)N2CC(=O)Nc3ccccc32)c1`, with 31.2% (active). The figure for `Cc1noc(C)c1COC(=O)COc1ccc(-c2ccccc2)cc1` is -1.21%; for `O=C1CC(c2cccc(Br)c2)C2=C(CCCC2=O)N1` (centres undefined) it is 11.8%.

Turning to `O=C(COc1ccc(-c2ccccc2)cc1)NN=C1CCCC1`, the inhibition is 4.25%.

As for `O=C(O)Cc1sc(-c2ccc(C(=O)O)cc2)nc1-c1ccccc1`, the inhibition is 37% (active).

As for `CNC(=O)c1nnn(-c2ccccc2)c1C(=O)NC`, the inhibition is 3.79%. As to `CCCCc1nc(NCc2ccccc2)c(C#N)c2c1CCCC2`, the inhibition is 0.15%. The figure for `COc1ccc(/C=N/NC(=O)C(C)N(c2ccc(OC)cc2)S(C)(=O)=O)cc1` (centres undefined) is -1.16%; for `O=C1C2C3C=CC(C3)C2C(=O)N1c1ncc([N+](=O)[O-])s1` (centres undefined) it is 0.42%; for `CCOC(=O)N1CCC(NC(=O)c2cnn3ccccc23)CC1` it is 30.3% (active). The figure for `O=C(CSc1ncn[nH]1)Nc1nc2c(F)c(F)c(F)cc2s1` is 0.81%. Then `CC(C)NS(=O)(=O)c1ccc(CCC(=O)N2CCOCC2)cc1`, with 0.26%.

As for `CC(C)C(=O)N1CCC2(CC1)Oc1ccc(F)cc1C(=O)C21CC(c2ccccc2)=NO1` (centres undefined), the inhibition is 4.59%. Consider `O=C(CSc1nnc(-c2ccncc2)o1)NCc1ccc(Cl)cc1`, for which the inhibition was -1.06%. The figure for `Cc1c(CCC(=O)O)c(=O)oc2cc(OCc3ccc(Br)cc3)ccc12` is 46.6% (active); for `Cc1ccc(C)c(NS(=O)(=O)c2cc(Br)cnc2N)c1` it is 3.42%; for `O=C(O)c1cccnc1Sc1ncnc2sc3c(c12)CCC3` it is 53.6% (active). The figure for `Cc1cc(C)nc(Nc2n[nH]c(-c3ccccc3N)n2)n1` is 15.2%; for `O=C1CCCN1CCCNC(=S)Nc1ccc(F)c(Cl)c1` it is -1.02%; for `CC(C(=O)N1CCN(c2ccccc2F)CC1)c1ccc([N+](=O)[O-])cc1` (centres undefined) it is -0.87%.

Consider `Cc1nc(N2CCOCC2)c2c(C)c(C(=O)Nc3ccc(C(F)(F)F)cc3)sc2n1`, for which the inhibition is 2.82%.

Turning to `O=C(Oc1ccccc1)Oc1ccc2c(c1)oc(=O)c1ccccc12`, the inhibition is 8.31%. Turning to `CCN(CC)CCCNC(=O)c1cc2c(=O)[nH]c3ccc(C)cc3c2s1`, the inhibition is 99.9% (active). For `O=C(COc1ccccc1Cl)Nn1cnnc1`, the inhibition was 0.49%. The figure for `COc1ccc(-c2ccc(CCC(=O)O)n2-c2ccc(O)cc2)cc1` is -1.15%; for `CCCCNc1nc2ccccc2nc1NS(=O)(=O)c1cccs1` it is 6.38%; for `Cc1cc(=O)oc2c(C)c(OCC(=O)NCCc3ccc(S(N)(=O)=O)cc3)ccc12` it is 12.6%. `O=c1c2[nH]c3ccc(Cl)cc3c2ncn1Cc1ccccn1`: the inhibition is -2.42%. Then `O=C(NCc1ccco1)c1ccc([N+](=O)[O-])cc1Cl`, with 3.22%.

What is called inhibition is the change of the read-out against control, counted positive when it falls.
